Experimental findings from PubChem BioAssay (NCI) are described below.

This is part of a sample that, as a whole, favours compounds with a hit. Of some 83,000 tested, about 20% had one in any assay.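 How to read the values: 0–100, growth inhibition (40 = 60% inhibited); 0, no net growth; -100 to 0, cell death (-40 = 40% of starting cells died; -100 = all dead).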 Values without a mark were called inactive. Active and inactive are the calls of the source. Rule for the calls: active = growth percent below 10; inactive = the rest.

Some test systems named below: EKVX NSCLC; SN12C renal; UO-31 renal; TK-10 renal; ACHN renal; A498 renal; CCRF-CEM leukemia; MOLT-4 leukemia; SR leukemia; CAKI-1 renal.
Holding throughout (assay): NCI-60 one-dose screen, 48 h (100 = growth as untreated, 0 = no growth, -100 = all killed)
Holding throughout (settings): 10 µM

Turning to `CCCCOc1ccc(NC(=O)Nc2nnc(C)s2)cc1`, the growth in the test with EKVX NSCLC was 99.6%; in the test on SN12C renal, 93.3%; in the test on UO-31 renal, 87%; with TK-10 renal, 118%; in the test on ACHN renal, 94.5%; in the test with A498 renal, 108%. Moreover, the growth in the test on CCRF-CEM leukemia is 72.9%; with MOLT-4 leukemia it was 90.4%; in the test with SR leukemia, 101%.

Take `CC(C)(C)c1ccc(N2CSC(=S)N(c3ccc(C(C)(C)C)cc3)C2)cc1`: the growth in the test with EKVX NSCLC is 84.1%; in the test on SN12C renal, 99.6%; in the test on UO-31 renal, 79.4%; in the test on TK-10 renal it was 111%; in the test on ACHN renal it was 89%; with A498 renal it was 107%. Moreover, the results for the growth with CCRF-CEM leukemia, with MOLT-4 leukemia and in the test with SR leukemia were 88.5%, 100% and 112%, respectively.

For `O=C(C[n+]1ccccc1)c1ccc2ccccc2c1`, the growth in the test with EKVX NSCLC is 88.2%; in the test on SN12C renal, 93.8%; in the test on UO-31 renal, 74%; in the test on TK-10 renal it was 102%; with CAKI-1 renal it was 96.7%; with CCRF-CEM leukemia it was 95.9%. The growth is 96% in the test on MOLT-4 leukemia and 92.1% with SR leukemia.

Regarding `CN(C)c1ccc(-c2cc(-c3cccc(NS(C)(=O)=O)c3)nc(N)c2C#N)cc1`, the growth in the test with EKVX NSCLC was 17.3%; with SN12C renal, 37.9%; in the test on UO-31 renal, 11.2%; in the test on TK-10 renal, 42.1%; in the test with ACHN renal it was 26.1%; with CCRF-CEM leukemia, 15.9%. In addition, the values for the growth in the test with MOLT-4 leukemia and with SR leukemia were 24.3% and 9.27% (active), respectively.

With `ClCC#CCSc1ncnc2c1ncn2CC#CCCl`, the growth in the test with EKVX NSCLC was 10.5%; in the test with SN12C renal, 20.2%; in the test with UO-31 renal, 2.36% (active); in the test on TK-10 renal it was 71.1%; in the test on ACHN renal, 11.7%; in the test on MOLT-4 leukemia it was 15.4%. The growth in the test on SR leukemia was 14.6%.

In the case of `COc1ccc2c(c1)sc1nc(-c3ccccc3)c(-c3ccc(O)c(OC)c3)n12`, the growth in the test on EKVX NSCLC is 88.4%; with SN12C renal, 96.3%; in the test with UO-31 renal, 99.8%; in the test with TK-10 renal, 120%; with CAKI-1 renal, 77.5%; with A498 renal, 76.6%. Further, the growth in the test with MOLT-4 leukemia is 71.2%; in the test on SR leukemia, 17.2%.

For `CC(=O)n1c(-c2ccc(Cl)c(Cl)c2)cn(-c2ccc(Cl)cc2)c1=O`, the growth with EKVX NSCLC was 30.3%; in the test with SN12C renal, 46.9%; in the test with UO-31 renal it was 3.31% (active); in the test on TK-10 renal, 54.4%; in the test on A498 renal, 4.91% (active); in the test with CCRF-CEM leukemia, -26.3% (active). Also, in the test on MOLT-4 leukemia, the growth was 18.4%.

As for `COc1ccc(-c2cc(-c3cccc(NS(C)(=O)=O)c3)nc(N)c2C#N)cc1`, the growth is 22% with EKVX NSCLC; 43.3% in the test on SN12C renal; 31.9% in the test on UO-31 renal; 67.5% with TK-10 renal; 36.4% in the test on ACHN renal; 19% in the test with CCRF-CEM leukemia. For the same compound, the growth in the test with MOLT-4 leukemia is 19.7%; with SR leukemia, 16.1%.

With `COc1ccc2c(c1)C(=O)c1c-2c(OCCN2CCCCC2)nc2ccc(OC)cc12`, the growth is 39.6% with EKVX NSCLC; 20% in the test on SN12C renal; -6.08% (active) in the test with UO-31 renal; 41.1% in the test with TK-10 renal; -11.5% (active) with CAKI-1 renal; 53.7% in the test on A498 renal. Also, the growth in the test on CCRF-CEM leukemia is 14.3%; in the test on MOLT-4 leukemia it was 8.36% (active); with SR leukemia, 2.46% (active).

Turning to `COc1cc(CNc2ccccc2C(=O)N2CCN(C(=O)c3cc(-c4cc(OC)c(OC)c(OC)c4)n4nc(-c5ccccc5)cc4n3)CC2)cc(OC)c1OC`, the growth in the test on EKVX NSCLC was 63.6%; in the test with SN12C renal, 79.4%; in the test on UO-31 renal, 19.1%; in the test with TK-10 renal it was 52.1%; in the test on CAKI-1 renal it was 18.9%; in the test with A498 renal, -5.33% (active). The growth in the test with CCRF-CEM leukemia was 58.8%; in the test with MOLT-4 leukemia, 68%; with SR leukemia, 8.84% (active).

Consider `COc1ccc(-c2nnc(-c3c(-c4ccccc4)nc4ncccn34)o2)cc1OC`, for which the growth with EKVX NSCLC is 114%; in the test with SN12C renal, 97.3%; in the test with UO-31 renal, 79%; in the test with TK-10 renal, 111%; in the test on CAKI-1 renal, 103%; in the test with A498 renal, 117%. Further, the growth was 96.7% with CCRF-CEM leukemia, 93.1% in the test with MOLT-4 leukemia and 81.1% in the test with SR leukemia.

For the compound `Cc1occc1-c1nnc(SCC(=O)c2ccc(NC(=O)CC(C)C)cc2)o1`, the growth in the test on EKVX NSCLC was 103%; with SN12C renal, 107%; with UO-31 renal, 93.7%; with TK-10 renal, 123%; with CAKI-1 renal it was 84.1%; in the test on A498 renal, 118%. The growth in the test on CCRF-CEM leukemia is 93.4%; in the test with MOLT-4 leukemia, 100%; in the test on SR leukemia, 7.85% (active).

With `O=C(NN1C(=O)CSC1c1ccc(Cl)cc1)c1cccnc1` (stereo not given), the growth in the test on EKVX NSCLC was 95.2%; in the test with SN12C renal, 131%; with UO-31 renal, 72.2%; in the test with TK-10 renal, 107%; in the test with CAKI-1 renal it was 98.2%; with CCRF-CEM leukemia it was 99.5%.

As for `CCN(CCCCCCCCCCN1CC(=O)N(CCCCCCCCCCN(CC)Cc2ccccc2OC)CC1=O)Cc1ccccc1OC`, the growth with EKVX NSCLC is -0.258% (active); in the test on SN12C renal, 9.4% (active); with UO-31 renal, -74.8% (active); in the test on TK-10 renal, 10.1%; in the test with CAKI-1 renal, -12.8% (active); in the test with CCRF-CEM leukemia it was -25.5% (active). Besides, the growth was -32.7% (active) with MOLT-4 leukemia and -61.3% (active) in the test with SR leukemia.

Regarding `CCOC(=O)C(=Cc1ccc(Br)cc1)C(=O)OCC`, the growth in the test with EKVX NSCLC was 50.5%; in the test with SN12C renal it was -21% (active); in the test on UO-31 renal, -85.7% (active); with TK-10 renal, 8.18% (active); with A498 renal, -12.6% (active); with CCRF-CEM leukemia, -29.1% (active). Further, the growth in the test on MOLT-4 leukemia was -8.75% (active); in the test with SR leukemia, -42% (active).

Regarding `NC(=O)c1ccc(-c2cccc3c(=O)nc(N4CCOCC4)oc23)cc1`, the growth in the test with EKVX NSCLC was 97.3%; with SN12C renal it was 104%; in the test on UO-31 renal, 89.2%; with ACHN renal, 100%; in the test with A498 renal it was 98.2%; in the test with CCRF-CEM leukemia, 98.6%. The growth in the test with MOLT-4 leukemia is 103%; with SR leukemia it was 92%.
